Compounds without any hit were thinned out: in the full panel of roughly 83,000, 20% have a hit.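 Cell lines were cultured in 96-well plates, exposed to a single compound concentration, and assessed for percent growth 48 hours later.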 The source made the active and inactive calls.

The assay concerns IGROV1 ovarian. In words: NCI-60 one-dose screen, 48 h (100 = growth as untreated, 0 = no growth, -100 = all killed). The following applies: 10 µM unless noted. How it is done:
Growth inhibition of the IGROV1 human tumor cell line is measured as a screen for anti-cancer activity. Cells are grown in 96 well plates and exposed to the test compound for 48 hours. Compounds are tested at a single concentration, which is 10^-5 M for most compounds. The reported endpoint is percent growth (GI% or GIPRCNT), where numbers from 0 - 100% represent growth inhibition, and numbers from -100% - 0 represent cell death. For example, a value of 40 represents 60% growth inhibition. A value of 0 means no net growth occurred over the course of the experiment. A value of -40 indicates 40% of cells at the beginning of the experiment died by the end of the experiment. A value of -100 means all cells are dead at the end of the experiment.
NCI-60 Human Tumor Cell Lines Screen was performed using the standard one-dose NCI protocol, which is described in more detail at https://dtp.cancer.gov/discovery_development/nci-60/default.htm.
Compounds with GIPRCNT values below 10 were considered active. Activity score was based on GIPRCNT using the following formula: […]
Score is 0 for GIPRCNT values of 100 or above, 50 for GIPRCNT values of 0, and 100 for GIPRCNT values of -100.
Consider `COc1ccc(C(=O)C2C(c3ccc(OC)cc3)CN(C)C23C(=O)Nc2ccccc23)cc1` (stereo not given), for which the growth was 80.8% (inactive).
As for `CNc1nc(S(=O)c2ccc(C#N)cc2)nc2ccccc12` (stereo not given), the figure is 86.3% (inactive).
Consider `C[C@H](NC(=O)[C@@H](C)N)[C@H](Oc1ccc2c(cnn2-c2ccc(F)cc2)c1)c1ccc2c(c1)OCCO2`, for which the growth was 40.9% (inactive).
The same measure for `C=CCc1c(O)c(C(=O)/C=C/c2ccc(Cl)cc2)c(OC)c2ccoc12`: 43.3% (inactive); for `N#Cc1c(N)nnn1Cc1cc(=O)oc2c1ccc1ccccc12`: 101% (inactive).
The same measure for `C=CCc1c2c(c(OC)c3ccoc13)C(=O)/C(=C/c1ccccc1OC)O2`: 54.8% (inactive).
`Cc1ccc(-n2c(=S)[nH]c3sc4c(c3c2=O)CCC(=O)C4)cc1`: the growth was 48.9% (inactive).
Regarding `CC1=Nc2cnc(Nc3ccc(OCCN4CCCC4)cc3)nc2Nc2ccccc21`, the growth is 23.1% (inactive).
The same measure for `CC(C)(C)[Si](C)(C)O[C@H]1C(=O)C=CN2CC=C[C@@H]12`: 114% [100 µM] (inactive).
As to `O=C1c2cccc(NCCN=Cc3cc(O)ccc3O)c2C(=O)c2c(NCCN=Cc3cc(O)ccc3O)cccc21`, the growth was -6.03% (active).
As for `COc1ccc(OC)c(C(=O)/C=C/c2cc3c(c(OC)c2OC)OCO3)c1`, the growth is 71.5% (inactive).
As for `N#Cc1c(NC(=O)c2ccccc2)sc2c1CCC(=O)C2`, the figure is 27.4% (inactive).
Turning to `O=C(Nc1ccc(-c2nc(N3CCOCC3)c3cccn3n2)cc1)Nc1cccnc1`, the growth was -19.2% (active).
As for `COc1cccc(CNc2ncnc3c2ncn3C2OC(CO)C(O)C2O)c1O` (stereo not given), the figure is -23.4% (active); as for `CC(=O)Cc1nsc(NC(=O)c2cc(-c3cc(Cl)cc(Cl)c3)oc2C)n1`, 102% (inactive).
The same measure for `O=C(CCc1nnc(Cn2cnc3nc[nH]c3c2=O)o1)c1nc2ncccc2[nH]1`: 102% (inactive); for `COc1ccc(-c2csc(NC(=O)CSc3nc(-c4ccccc4)cc(=O)[nH]3)n2)cc1`: 71.6% (inactive); for `CCNc1nc(-c2ccc(Cl)c(OC)c2)c(-c2ccnc(NCCCNS(=O)(=O)c3ccc(Cl)cc3)n2)s1`: 56.1% (inactive).
Take `O=C1C(Cl)=C(Nc2ccc(O)cc2)C(=O)N1Cc1ccc(Cl)cc1`: the growth was 30.5% (inactive).
The same measure for `CCO/C=N/C1=C(C#N)C(c2ccc(OC)cc2)c2sc3c(F)cccc3c2O1` (stereo not given): 44.4% (inactive).
As for `Cc1ccc(-c2nc(/C=C3/C(=O)Nc4ccccc43)c3ccccn23)cc1`, the figure is 22.9% (inactive); as for `COc1cc(CNC(=O)CCCC/C=C/C(C)C)ccc1OCc1nnc(Nc2ccc([N+](=O)[O-])cc2)o1`, 53.5% (inactive).
As for `CCSc1nc(NC)c2cc(-c3ccc(C(F)(F)F)cc3)ccc2n1`, the figure is 97.2% (inactive); as for `COc1ccc(-c2cc(-c3ccc(Cl)cc3)c(C#N)c(=O)n2CCCCC(=O)Nc2ccccc2N)cc1`, 47.4% (inactive).
In the case of `O=S(=O)(Nc1ccccc1)c1ccc(C2CC3(Cl)C(Cl)=C(Cl)C2(Cl)C3(Cl)Cl)cc1` (stereo not given), the growth is 54.8% (inactive).
For `O=C1/C(=C\c2cn(-c3ccccc3)nc2-c2ccc(-c3cccs3)cc2)CCc2ccccc21`, the growth was 56.5% (inactive).
As for `Nc1nc2c([nH]1)c1[nH]c3ccccc3c1c1[nH]c3ccccc3c21`, the growth is 58.9% (inactive).
With `O=C(CSc1nc2ccc([N+](=O)[O-])cc2[nH]1)Nc1cccc(C(F)(F)F)c1`, the growth was 41% (inactive).
On to `O=C(Cc1ccccc1)Nc1nc(O)c(/C=C2\C(=O)C=Cc3ccccc32)s1`, for which the growth was 102% (inactive).
As for `Cc1ccc(-c2nc(N3CCNCC3)c3oc(-c4ccccc4)nc3n2)cc1`, the figure is -68% (active).
For `CNC(=O)c1cc(Oc2ccc3nc(NC(C)=O)sc3c2)ccn1`, the growth was 104% (inactive).
Regarding `CC(C)CCNC(=O)Cn1cccc(NC(=O)OCc2ccccc2)c1=O`, the growth is 112% (inactive).
Turning to `Cc1ccc(/C=C2\CN(C(=O)OC(C)(C)C)C/C(=C\c3ccc(C)cc3)C2=O)cc1`, the growth was 69.3% (inactive).
For the molecule `N#CCSc1nnc2n(Cc3ccccc3)c(=O)c3c4c(sc3n12)CCCC4`, the growth was 74.2% (inactive).
Take `Cn1cc(-c2nc(-c3c[nH]c4ccncc34)cs2)c2ccccc21`: the growth is 67.3% (inactive).
As for `CN(CCOc1ccc(C#N)cc1)CCOc1ccc(C#N)cc1`, the growth was 61.1% (inactive).
As for `CSc1nc2sc3c(c2c(=O)n1-c1ccc([N+](=O)[O-])cc1)CCCCC3`, the figure is 84.8% (inactive).
As for `CN1CCN(C(=O)c2ccc(NC(=O)Nc3ccc(-c4nc(N5CCOCC5)c5cccn5n4)cc3)cc2)CC1`, the figure is -29.2% (active).
The same measure for `Clc1ccc2c(c1)N(c1ncnc3ccc(-c4cnc5[nH]ncc5c4)cc13)CC2`: 0.128% (active).
As to `CC(C)c1ccc(NC(=O)Nc2ccc(NC(=O)CCCC(=O)NOCc3ccccc3)cc2)cc1`, the growth was 91.5% (inactive).
